Most compounds without a hit are left out; they make up all but 19% or so of the library.
HepG2 viability – HepG2 cytotoxicity, counter-screen for TGF-b inhibitors | HepG2 CAGA-GFP viability, ATP luminescence, 18 h | Potency, µM (titrated, usually from 46.1 µM), for inactives: top-dose activity change, negative = cytotoxicity, usual class: cytotoxic | 0.76% of 410,000 active; further: potency means the concentration at half of the fitted maximal effect
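CellTiter-Glo luminescence gave cytotoxicity after 18 hours at 37 degrees C. The cells were HepG2 CAGA-GFP in 1% FBS DMEM, stimulated with 500 pg/mL TGF-beta after compound addition. %Activity was normalised to no-cell wells (complete cell-killing) and DMSO (no toxicity), and curves were fitted and classified.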
IL1B secr inh – inhibitors of inflammasome signaling (IL-1 beta secretion); 4.7% of 360,000 active; THP-1 LPS/ATP IL-1B secretion, AlphaLISA, 16 h; active compounds read low; activity change, % at 57.5 µM; in the data active means activity change below about -50%; inconclusive means mostly about -30% to -49%; further: on the % scale 0 is the no-effect control and ±100 the full control effect
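THP-1 cells pretreated 1 hr with compounds (up to 57.5 uM final), then stimulated with LPS (250 ng/mL final) plus ATP (1.25 mM final); secreted IL-1B measured by AlphaLISA after 16 hr, decreased signal indicating inhibition.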
DT40 TDP1 no CPT – qHTS for Inhibitors of human tyrosyl-DNA phosphodiesterase 1 (TDP1): qHTS in cells in absence of CPT; DT40 Tdp1-/- hTDP1 cells, no CPT, ATP luminescence, 48 h; Potency, µM (highest dose often 46.2 µM), without a hit: at the top dose activity change, negative = growth inhibition, most hits filed as inhibitors; 15% of 420,000 active; AID 686978, 2013; further: potency means the concentration at half of the fitted maximal effect; on the % scale 0 is the no-effect control and ±100 the full control effect; nearly all actives have a fitted effect of over 55% in size
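No-CPT arm: Tdp1-/-;hTDP1 DT40 cells (400/well) plus compounds, incubated ≥48 hr at 37 °C. Readout CellTiter-Glo luminescence.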
TGFb SMAD3 inh – TGF-b pathway inhibition; Potency, µM (series often up to 46.1 µM), inactives show at the highest dose activity, negative = inhibition, hits mostly inhibitors; 1.2% of 410,000 active; HepG2 CAGA-GFP TGF-b/SMAD3 reporter, GFP fluorescence, 18 h; TGF-beta stimulated, 500 pg/mL final; further: potency means the concentration at half of the fitted maximal effect; on the % scale 0 is the no-effect control and ±100 the full control effect; nearly all actives have a fitted effect of over 65% in size
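TGF-beta reporter screen: HEPG2 CAGA-GFP, 1% FBS, 500 pg/mL TGF-beta final, 18 h; per-cell GFP summed per well; curves fitted and categorized by class.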
S-ASM inh – inhibitors of human secretory acid sphingomyelinase | placental ASM, HMU-PC fluorogenic substrate, 60 min | Potency, µM (highest dose often 57.5 µM), inactives show at the highest dose activity change, negative = inhibition, actives largely listed as inhibitors | 0.006% of 340,000 active | AID 504937; further: potency means the concentration at half of the fitted maximal effect
Target sequence (P17405 47-631 limits assumed): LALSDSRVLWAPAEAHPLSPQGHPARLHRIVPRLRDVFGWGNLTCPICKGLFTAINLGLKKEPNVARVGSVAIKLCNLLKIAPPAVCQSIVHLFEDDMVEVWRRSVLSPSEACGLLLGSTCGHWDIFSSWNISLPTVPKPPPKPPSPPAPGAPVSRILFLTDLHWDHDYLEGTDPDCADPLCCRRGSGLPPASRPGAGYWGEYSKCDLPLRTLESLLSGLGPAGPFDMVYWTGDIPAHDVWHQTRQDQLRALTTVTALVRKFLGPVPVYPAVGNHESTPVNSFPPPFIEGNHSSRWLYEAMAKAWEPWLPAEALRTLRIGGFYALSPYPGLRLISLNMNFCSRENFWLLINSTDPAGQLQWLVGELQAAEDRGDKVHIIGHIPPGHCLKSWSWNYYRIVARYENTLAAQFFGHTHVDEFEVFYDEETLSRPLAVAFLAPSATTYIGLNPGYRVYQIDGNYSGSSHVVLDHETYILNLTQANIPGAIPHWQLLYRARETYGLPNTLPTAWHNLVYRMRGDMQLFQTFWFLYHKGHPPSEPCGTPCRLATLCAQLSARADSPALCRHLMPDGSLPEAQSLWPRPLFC
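Human placenta-derived ASM preincubated with compound 10 min at room temperature, then reacted with 9 uM (final) fluorogenic HMU-PC substrate for 60 min at 37 C. Stop solution raises pH to 10; fluorescence read at Ex 386/Em 447 nm.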
DT40 TDP1 CPT – DT40-hTDP1 cell growth loss with CPT; AID 686979; Potency, µM (series often up to 46.2 µM), without a hit: at the highest dose activity change, negative = growth inhibition, usual class: inhibitors; 12% of 420,000 active; chicken DT40 Tdp1-/-;hTDP1 cells + 20 nM CPT, ATP luminescence, 48 h; further: potency means the concentration at half of the fitted maximal effect; on the % scale 0 is the no-effect control and ±100 the full control effect; nearly all actives have a fitted effect of over 55% in size
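Chicken DT40 Tdp1-/- cells stably complemented with human TDP1 were seeded at 400 cells/well in medium containing 20 nM camptothecin, exposed to pin-transferred compounds, and grown at 37 °C for at least 48 hr. Viability was read as ATP luminescence.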
Numbers without * were called inactive; i = inactive; ? = inconclusive; nt = not tested or not shown. Unless noted, the call rests on the fitted dose curve; in most records, active means well fitted curve in the direction sought with a large enough effect; inconclusive means small, poorly fitted or top-dose-only effect, or another doubt; inactive means no such curve, though single readings can be large; an effect the other way counts as inactive or inconclusive.

SMILES	HepG2 viability	IL1B secr inh	DT40 TDP1 no CPT	TGFb SMAD3 inh	S-ASM inh	DT40 TDP1 CPT
CCCc1cc(=O)oc2c(CNc3ccc(OCC)cc3)c(O)ccc12	-11%	0	?	-9%	423%	12µM*
Cc1cccc(OCCCCn2c(C3CC(=O)N(c4ccc(C)cc4C)C3)nc3ccccc32)c1 (stereo not drawn)	-109%	nt	?	10µM*	nt	?
CCOc1ccc(C(C)=O)cc1N1C(=O)C2C3C=CC(O3)C2C1=O (stereo not drawn)	-56%	-10	5.2µM*	?	2%	6.5µM*
CSc1ccc(S(=O)(=O)NCCOc2ccccc2C)cc1	-7%	-1	?	-16%	-1%	26µM*
Cc1c(NS(C)(=O)=O)c(=O)n(-c2ccccc2)n1C	0%	0	-13%	-5%	8%	-8%
O=C(O)CCCC(=O)Nc1ccccc1SCCS(=O)(=O)c1ccc(Cl)cc1	-25%	-12	1%	-7%	-2%	2%
O=C(COC(=O)C1CCC1)Nc1cc(S(=O)(=O)N2CCCCC2)ccc1Cl	-7%	-3	-13%	-8%	3%	-3%
O=C(Nc1cc(Cl)cc(Cl)c1)C1CCCC1	-18%	18	?	-5%	2%	?
CCCCCCCCN1C(=O)[C@H](CC(=O)N2CCCC2)C[C@@]2(C(=O)OC)CC(C)(C)CC=C12	nt	-5	?	nt	nt	9.2µM*
O=C(Cc1cccc(F)c1)NO	nt	nt	-15%	nt	nt	-25%
COc1ccc([C@H]2C[C@H](n3cc(C4CC4)nn3)[C@@H](O)CN2CC2CCCCC2)cc1	-114%	-5	16µM*	?	nt	?
O=C(COc1ccc(F)cc1)Nc1ccc2nc(SCC(=O)N3CCc4ccccc43)sc2c1	-21%	nt	2.6µM*	-15%	nt	2.6µM*
CCCCn1nnnc1C(CCc1ccccc1)N1CCN(C/C=C/c2ccccc2)CC1 (stereo not drawn)	-44%	?	23µM*	?	nt	?
O=C(/C=C/c1ccco1)Nc1cccnc1Cl	-41%	-13	?	?	0%	-29%
O=C(NCc1ccccc1Cl)C1CCN(S(=O)(=O)c2cccs2)CC1	2%	-9	?	-4%	15%	-5%
CCN(CC)CCC(c1ccc(N(C)C)cc1)c1c(OC)cc(OC)c2c1OC(=O)CC2c1ccc(OC)cc1 (stereo not drawn)	-22%	nt	nt	-6%	nt	nt
Cc1ccc(/C=N/NC(=O)c2ccc3ccccc3c2)s1	-3%	47	0.82µM*	-20%	-8%	0.82µM*
COc1cccc(-c2nc(=S)c3c(o2)CCCC3)c1	-17%	-10	-19%	0%	1%	-13%
CSc1ccc(CCNC(=O)Cn2c(C)c3cnn(-c4ccccc4)c(=O)c3c2C)cc1	-21%	nt	-17%	-28%	nt	?
COCCN(C(=O)COC(=O)C1CC(=O)N(c2ccc(C)cc2)C1)c1c(N)n(Cc2ccccc2)c(=O)[nH]c1=O (stereo not drawn)	-2%	-5	-2%	0%	nt	-1%
CCOC(=O)N1CCC(NC(=O)c2ccc3c(c2)N(Cc2ccc(C)cc2)CCS3)CC1	2%	24	21µM*	4%	208%	21µM*
CN(C)c1ccc(N2C(=NC(=O)C3CCCO3)SC3CS(=O)(=O)CC32)cc1 (stereo not drawn)	3%	-5	28%	-2%	2%	-24%
CCCCCCOc1ccc(N2C(=O)CC(N3CCN(CCN=CC4=C(O)CC(C)(C)CC4=O)CC3)C2=O)cc1 (stereo not drawn)	5%	-4	?	-3%	-1%	-7%
